# Bioassay records deposited in PubChem BioAssay by several laboratories.
# This is a sample that favours compounds with a hit; in the whole collection about 1.3% have one here.
# EBV gp42 block: Epstein-Barr virus gp42 inhibitors, primary screen, biochemical, uHTS, fluorescence polarization; AID 1085, 2008; inhibition, % (tested at 21.74 µM); actives 0.42% (n = 220,000); Fluorescence polarization binding assay, mP read-out; Glycoprotein 42 (Epstein-Barr virus (strain AG876)), Q1HVG2; in the data active = inhibition above about 50%
# MCL1 BIM primary: inhibitors of MCL1 binding to BIM-BH3, primary screen, biochemical, fluorescence polarization; GST-MCL1 / FITC-Bim-BH3 fluorescence polarization; inhibition, % at 10.9 µM; actives 0.68% (n = 320,000); AID 2057, 2009;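 active = inhibition above the mean inhibition of all tested compounds plus 3 SD, set per campaign, cut at about 40% in these data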;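 note: 0% = DMSO wells and 100% = unlabeled Bim-BH3 peptide control; higher means more loss of mP so more displacement of Bim peptide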
# Target sequence (Q07820 whole entry, looked up): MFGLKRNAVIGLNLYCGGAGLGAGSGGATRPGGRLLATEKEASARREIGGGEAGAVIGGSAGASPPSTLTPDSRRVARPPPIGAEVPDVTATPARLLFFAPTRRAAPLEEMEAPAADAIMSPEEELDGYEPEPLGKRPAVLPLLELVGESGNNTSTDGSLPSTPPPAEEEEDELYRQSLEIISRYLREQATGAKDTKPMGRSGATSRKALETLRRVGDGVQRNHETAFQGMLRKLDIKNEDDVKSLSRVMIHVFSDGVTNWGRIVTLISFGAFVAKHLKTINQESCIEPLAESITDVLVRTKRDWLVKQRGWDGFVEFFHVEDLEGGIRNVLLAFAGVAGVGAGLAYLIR
# MEX-5 binding: MEX-5 zinc finger RNA-binding disruptors – biochemical, C. elegans, fluorescence polarization, MLPCN library, primary screen; actives 0.38% (n = 300,000); MEX-5/FITC-TCR2 RNA binding; stronger effect = lower value; activity score (negative = inhibition of binding), % at 10 µM; AID 1832, 2009;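 active = inhibition past about -25% in most replicates, and total fluorescence under double the plate's negative control median, limit read from the data; inconclusive = replicates evenly split on the limit, or fluorescence at least double controls; inactive = too little inhibition in most replicates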;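 note: 0% = DMSO and -100% = 5 µM competing unlabeled TCR2 RNA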
# BCLXL inh: inhibitors of human Bcl-xL, primary screen, biochemical, fluorescence polarization, HTS; Bcl-2-like protein 1 (Homo sapiens), Q07817; GST-Bcl-xL / FITC-Bim BH3 peptide fluorescence polarization; inhibition, % at 10.9 µM; actives 0.7% (n = 320,000);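 active = inhibition above the mean of all tested compounds plus 3 SD, cutoff set per campaign, cut at about 30% in these data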;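 note: 0% = DMSO wells and 100% = unlabeled Bim-BH3 peptide competitor; inhibitors lower millipolarization by displacing the labeled peptide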
# Target sequence (Q07817 whole entry, looked up): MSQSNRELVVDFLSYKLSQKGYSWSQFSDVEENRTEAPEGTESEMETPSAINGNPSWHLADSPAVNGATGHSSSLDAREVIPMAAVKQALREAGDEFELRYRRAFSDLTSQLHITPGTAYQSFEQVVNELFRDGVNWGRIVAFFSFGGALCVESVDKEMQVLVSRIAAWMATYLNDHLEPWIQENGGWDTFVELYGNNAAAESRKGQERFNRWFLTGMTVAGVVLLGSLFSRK
# GLD-1 TGE inh: GLD-1/TGE RNA complex disruptors, primary screen, biochemical, fluorescence polarization; inhibition, % at 5.96 µM; purified GLD-1 + fluorescein TGE RNA; Female germline-specific tumor suppressor gld-1 (Caenorhabditis elegans), Q17339; AID 2280, 2010; actives 0.44% (n = 320,000);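 active = percent inhibition above a per-plate cutoff, the plate mean of test compounds plus 3 SD, cut at about 30% in these data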;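 note: 0% = DMSO wells with GLD-1 and probe and 100% = wells lacking GLD-1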
# The depositor's hits bear a star; ? = inconclusive; . = no result shown.
SMILES,EBV gp42 block,MCL1 BIM primary,MEX-5 binding,BCLXL inh,GLD-1 TGE inh
COc1ccc(C(C(=O)NC2CCCC2)N(C(=O)c2ccoc2C)c2cc(C)cc(C)c2)cc1 (stereo unspecified),-34.8,6.6,1.8,51.7*,1.7
COc1ccc(C(=O)c2sc3nc(-c4ccccc4)ccc3c2N)cc1,3.4,39.9*,-2.6,52.3*,-42.9
Cc1cc(-c2nnc(SCC(=O)NC3CC3)n2C(C)C)cs1,.,-1.3,1.7,1.5,5.2
NS(=O)(=O)c1ccc(NC(=O)COC(=O)c2cn(-c3ccccc3)nc2-c2ccc(F)cc2)cc1,-2.3,-4.8,-29.7*,2.2,9.3
CCN1CCN(CCCNC(=O)c2ccc(CS(=O)c3ccc(Br)cc3)o2)CC1 (stereo unspecified),.,-0.7,0.1,1.6,2.7
CC(=O)OCCNc1cc(N2CCN(C)CC2)c2noc3c2c1C(=O)c1ccccc1-3,12.2,.,.,.,.
O=C/C(=C\Nc1ccccn1)c1nc2ccccc2o1,-24.7,-0.2,-37.1*,4.5,-7.5
CCNC(=O)c1cc2c(=O)n3cccc(C)c3nc2n(Cc2ccc(C)cc2)c1=N,-15.8,-7.0,-78.1*,-9.5,-9.9
O=C(NNc1ccccn1)C(=O)NNS(=O)(=O)c1ccc(Cl)cc1,-21.8,-9.1,-10.0,-4.7,0.4
COc1ccc(-c2ccc(/C=N/N3C(=O)C4C5C=CC(C6CC56)C4C3=O)o2)c([N+](=O)[O-])c1 (stereo unspecified),5.3,39.0,2.4,30.6*,19.9
COc1cccc(C2C3=C(N=c4s/c(=C\c5ccc(OCC(=O)O)cc5)c(=O)n42)c2ccccc2CC3)c1 (stereo unspecified),-1.3,9.1,0.7,4.2,3.4
C[C@@H]1O[C@@H](OC2C(O)C(OCCc3ccc(O)c(O)c3)OC(CO)C2OC(=O)/C=C/c2ccc(O)c(O)c2)[C@H](O)[C@H](O)[C@H]1O (stereo partly specified),.,38.9,-46.0*,17.5,7.8
CSc1c(C#N)c(N)nc2sc(C(=O)c3ccc(Cl)c(Cl)c3)c(N)c12,75.6*,0.2,?,8.1,-4.4
CCCOc1ccc(N2C(=O)CC(NCCNc3ccc(S(=O)(=O)CC)cc3)C2=O)cc1 (stereo unspecified),-14.2,3.9,2.4,58.9*,1.9
COc1ccc(CCNC(=O)C2CCN(S(=O)(=O)c3ccc4nc5c(c(C(=O)O)c4c3)CCCC5)CC2)cc1OC,.,7.2,-0.2,12.6,10.4
COc1ccc(/C=C2\CCCc3c2nc2ccccc2c3C(=O)OCC(=O)c2c(N)n(C)c(=O)n(C)c2=O)cc1,1.6,39.2,-0.5,41.1*,100.9*
CCN1C(=O)/C(=C/C2=Cc3ccccc3OC2C)SC1=S (stereo unspecified),52.4*,-49.7,-0.7,-28.7,-24.4
CC(=O)N1CCC2(CC1)C(C#N)=C(N)OC1=C2C(=O)CC(C)(C)C1,10.3,-1.2,-1.9,0.0,2.8
CC(=O)c1cnc2n(c1=O)CCS2,1.4,-2.5,-1.1,2.6,4.4
COc1ccc(Cn2nnnc2CN(Cc2cc3ccc(C)cc3[nH]c2=O)C2CCCC2)cc1,-1.3,0.3,-1.3,-0.4,1.5
O=C(O)/C(=C\c1ccc(Cl)c([N+](=O)[O-])c1)c1ccc(S(=O)(=O)N2CCCCC2)s1,-1.6,15.2,-2.6,15.2,2.3
Cn1c(CNC(=O)CNC(=O)c2ccccc2)cc(=O)n(C)c1=O,.,1.3,0.7,12.8,7.0
Cc1oc(-c2ccccc2Cl)nc1CS(=O)CC(=O)NCc1ccccc1Cl (stereo unspecified),.,2.5,0.7,0.4,6.1
O=S(=O)(c1ccc(NC(=S)N/N=C/c2c3ccccc3cc3ccccc23)cc1)N1CCOCC1,63.2*,-57.2,-1.7,5.0,-6.4
O=C(NCc1ccco1)c1cccc2c1C(=O)c1ccc(N3CCC(Cc4ccccc4)CC3)cc1S2(=O)=O,.,.,.,.,91.3*
SMILES,EBV gp42 block,MCL1 BIM primary,MEX-5 binding,BCLXL inh,GLD-1 TGE inh
O=C(CSc1nnc(-c2ccncc2)n1CC1CCCO1)Nc1nccs1 (stereo unspecified),-3.9,2.2,1.3,-2.0,47.1*
COCCNC(=O)CSc1ccc(-c2nc3ccccc3[nH]2)cn1,.,-8.0,-0.7,61.4*,1.0
COCCN1CCC(CNCc2c(C(=O)N3CCCCC3)nc3c(C)cccn23)C1 (stereo unspecified),6.4,17.8,-48.9*,23.6,16.8
O=C1C=C(/C=C/c2ccccc2)C[C@@H](c2ccc3c(c2)OCO3)C1,.,-0.7,.,1.2,-4.0
CC(=O)NN1C(=O)/C(=C\c2ccccc2)SC1=S,.,5.4,-0.8,3.5,0.4
COc1ccc(-c2c(C#N)c(N)nc3sc(C(=O)c4ccccc4)c(N)c23)cc1,81.2*,6.8,-2.6,4.0,-0.3
CC(=O)NC12CC3CC(C1)CC(C(=O)OCC(=O)Nc1ncc(Cl)c(C)c1Cl)(C3)C2,1.2,36.4,-4.2,37.2*,13.5
CCn1c(C)c(C2=CCN(S(=O)(=O)c3ccccc3)CC2)c2ccccc21,-2.6,-1.1,0.9,20.3,32.2*
CC(C)c1cc(=O)oc2c3c4c(cc12)CCCN4CCC3,51.2*,17.9,-7.3,26.2,44.2*
O=C(CSc1ccc(S(=O)(=O)N2CCCCC2)cn1)Nc1ccccc1Br,.,6.4,.,6.8,-3.0
COc1cc(C2c3sc(=O)[nH]c3SC3C(=O)N(c4ccc(Br)cc4)C(=O)C32)ccc1O (stereo unspecified),-12.2,14.4,-1.4,15.9,12.3
N=c1c(C(=O)NCCN2CCOCC2)cc2c(=O)n3ccccc3nc2n1CCc1ccccc1,.,4.0,-28.3*,14.3,14.4
O=C(CCCc1nc(-c2ccccc2Cl)no1)NC1CCCC1,.,-4.7,0.6,-3.2,5.5
Cc1cccc(Nc2c([N+](=O)[O-])ccc3nonc23)c1C,.,.,2.4,.,.
O=C(/C=C/c1ccc(O)c(O)c1)c1ccccc1O,-16.2,-5.8,-38.0*,-3.0,1.4
Cc1oc(-c2ccccc2)cc1C(N)=O,-14.1,6.9,3.0,10.2,7.0
c1ccc2c(c1)nc(NCC1CCCO1)c1nnnn12 (stereo unspecified),27.1,26.7,4.0,40.4*,11.5
CN1C(=O)c2ccccc2OC1(C)Cc1ccccc1 (stereo unspecified),-10.2,-0.2,-1.2,5.5,0.4
COc1cc(/C=C2/NC(=O)N(Cc3ccccc3F)C2=O)cc(OC)c1O,34.7,14.5,-9.5,9.6,66.3*
